Measured values from the supplement of paper PMC13380429.
A number with no mark means an inactive call.

System: Vero E6 infected with SARS-CoV-2
Test: inhibition of SARS-CoV-2 cytopathic effect; higher = more antiviral protection, active = above 15
Conditions: 48 h

Row | Structure (SMILES) | inhibition of SARS-CoV-2 cytopathic effect (1 nM) [%] | inhibition of SARS-CoV-2 cytopathic effect (8.33 nM) [%] | inhibition of SARS-CoV-2 cytopathic effect (100 nM) [%] | inhibition of SARS-CoV-2 cytopathic effect (833.33 nM) | inhibition of SARS-CoV-2 cytopathic effect (10000 nM)
1 | O=c1ncccn1[C@@H]1O[C@H](CO)[C@@H](O)[C@H]1O [zebularine] | -2.02 | -1.31 | 1.93 | 1.42% | -1.45%
2 | CC(C)C(=O)OC[C@@]1(N=[N+]=[N-])O[C@@H](n2ccc(N)nc2=O)[C@H](OC(=O)C(C)C)[C@@H]1OC(=O)C(C)C [balapiravir] | 2.39 | 1.09 | 0.61 | -0.11% | 0.76%
3 | COc1ccc(CCN2CCN(CCCc3ccccc3)CC2)cc1OC [cutamesine] | 1.71 | 0.69 | 3.33 | 2.23% | -5.76%
4 | C=CC(=O)N1CCN(C(=O)CNc2cc(I)c(Cl)cc2O)CC1 [K-Ras(G12C)-inhibitor-12] | 3.63 | 2.32 | 7.62 | 24.7% (active) | 30.4% (active)
5 | Nc1nc(=O)n([C@H]2C[C@H](O)[C@@H](CO)O2)cc1Cl [cytochlor] | 0.97 | 0.46 | 0.45 | 1.92% | -1.33%
6 | CCN1CCC[C@H]1CNC(=O)c1c(OC)ccc(Br)c1OC [remoxipride] | -2.39 | 2.05 | 0.28 | 0.51% | -1.54%
7 | CSc1ccc(C(=O)c2[nH]c(=O)[nH]c2C)cc1 [enoximone] | -4.27 | -5.05 | -6.45 | -4.44% | -2.39%
8 | COc1ccc(-c2csc(NC(=O)[C@H]3CCCCN3S(=O)(=O)c3ccc(C)cc3)n2)cc1 | 0.8 | 2.33 | 1.23 | 2.63% | 1.27%
9 | COc1cc(/C=C/C(N)=O)cc(OC)c1OC [cintriamide] | -2.6 | 1.17 | -4.56 | 2.97% | 2.84%
10 | O=C(O)CNC(=O)c1ccccc1 [hippuric-acid] | -0.58 | 1.5 | 3.97 | 1.76% | 0.17%
11 | CC(C)[C@H]1CC[C@H](C(=O)N[C@H](Cc2ccccc2)C(=O)O)CC1 [nateglinide] | 0.56 | 2.28 | 0.38 | 1.09% | 1.33%
12 | CO[C@H]1/C=C/O[C@@]2(C)Oc3c(C)c(O)c4c(O)c(c(/C=N/N5CCN(C6CCCC6)CC5)c(O)c4c3C2=O)NC(=O)/C(C)=C\C=C\[C@H](C)[C@H](O)[C@@H](C)[C@@H](O)[C@@H](C)[C@H](OC(C)=O)[C@@H]1C [rifapentine] | -8.98 | -0.78 | -1.42 | 1.06% | 1.47%
13 | O=C1[O][SbH]23[O]C(=O)C([O]2)C2[O][SbH]4([O]C(=O)C([O]4)C1[O]3)[O]C2=O [antimonyl] | 0.49 | 0.38 | -2.02 | 0.19% | -10.4%
14 | CCN(CC)C(=O)c1ccc(C2=CC3(CCNCC3)Oc3cccc(O)c32)cc1 | -0.93 | -0.47 | -4.19 | -2.26% | -2.32%
15 | CC(=O)SC[C@@H](C)C(=O)N1CCC[C@H]1C(=O)N[C@@H](Cc1ccccc1)C(=O)O [alacepril] | -1.69 | 0.59 | 0.98 | -1.33% | -0.44%
16 | CCOC(N)=O [urethane] | -3.1 | -4.31 | -0.41 | -2.2% | 1.53%
17 | CN1CCN(c2ccc3nc(-c4c(N)c5c(F)cccc5[nH]c4=O)[nH]c3c2)CC1 [dovitinib] | 1.8 | 0.97 | 0.34 | -1.8% | -0.5%
18 | NC[C@@H]1O[C@H](O[C@@H]2[C@@H](CO)OC(O[C@@H]3[C@@H](O)[C@H](N)C[C@H](N)[C@H]3OC3O[C@H](CN)[C@@H](O)[C@H](O)[C@H]3N)[C@@H]2O)[C@H](N)[C@@H](O)[C@@H]1O (stereo not given in full) | -1.31 | -1.2 | 0.22 | 1.17% | -0.07%
